Bioassay records (PubChem)
UHRF1 binding: human UHRF1 methylated DNA binding inhibitors; Q96T88; UHRF1 binding to methylated oligo, TR-FRET; inhibition, % at 4.4 µM; hit rate 0.75% among 370,000; in the data active means inhibition above about 21%;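 further: UHRF1 SRA domain binding a hemimethylated CpG hairpin DNA probe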
ABHD5-PLIN5 inh: inhibitors of human ABHD5-perilipin-5 interaction. Split G. princeps luciferase complementation, luminescence, 4 h. inhibition, % at 4 µM. hit rate 0.78% among 360,000;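 active means inhibition above the mean inhibition across every tested compound plus 3 SD, cut at about 22% in these data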
PRMT1 inh: inhibitors of human PRMT1; inhibition, % at 2.79 µM; hit rate 1.3% among 370,000; recombinant PRMT1, activity-based probe fluorescence polarization; AID 652257;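 active means inhibition above about 21% made by adding two undisclosed values, limit read from the data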
Target sequence (Q99873 whole entry, looked up): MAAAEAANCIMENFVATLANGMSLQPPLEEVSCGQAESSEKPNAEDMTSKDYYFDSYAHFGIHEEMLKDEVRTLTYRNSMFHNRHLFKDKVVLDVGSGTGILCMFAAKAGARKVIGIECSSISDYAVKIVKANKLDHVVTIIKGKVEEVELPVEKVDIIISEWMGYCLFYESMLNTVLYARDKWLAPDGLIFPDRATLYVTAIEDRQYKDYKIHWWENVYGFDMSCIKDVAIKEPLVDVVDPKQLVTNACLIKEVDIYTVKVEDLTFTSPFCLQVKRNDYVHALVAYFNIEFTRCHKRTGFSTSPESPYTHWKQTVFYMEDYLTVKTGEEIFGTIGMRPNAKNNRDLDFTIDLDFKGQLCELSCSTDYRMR
MBD2 DNA inh: inhibitors of human MBD2 binding to methylated oligonucleotide; Q9UBB5; TR-FRET; inhibition, % at 4.4 µM; hit rate 0.31% among 370,000; in the data active means inhibition above about 13%
LEDGF integ inh: blocks HIV-1 LEDGF/p75-dependent DNA integration; TR-FRET IN-LEDGF/p75 DNA integration, Eu/Cy5; inhibition, % at 3.7 µM; hit rate 0.64% among 370,000;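 active means inhibition above the screen-wide mean plus 3 SD, cut at about 13% in these data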;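 further: signal is the Cy5 over europium emission ratio at 671 and 618 nm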
rCAG RNA binder: molecules binding r(CAG) RNA repeats | r(CAG) RNA repeat, TO-PRO-1 dye displacement fluorescence | inhibition, % at 3 µM | hit rate 1.3% among 370,000;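 active means inhibition above the plate cutoff, the mean of all test compounds on that plate plus 3 SD, cut at about 35% in these data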;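 further: higher means more dye released from RNA so lower well fluorescence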
IN multimer up: activates HIV-1 integrase multimerization in LEDGF counter-screen; hit rate 17% among 2,000; activation, % at 7.7 µM; TR-FRET HIV-1 integrase multimerization, biochemical; shares compounds with LEDGF integ inh; in the data active means activation above about 8.9%
TR-FRET interf: counter-screen for LEDGF/p75 integration inhibitors: TR-FRET optical interference; inhibition, % at 7.7 µM; shares compounds with LEDGF integ inh; TR-FRET optical interference counterscreen, HIV-1 IN multimerization; 2,000 tested, under 10 active;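 active means inhibition above the mean over all tested compounds plus 3 SD, which no compound reached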
IN-LEDGF confirm: LEDGF/p75-dependent HIV-1 integration inhibition, confirmation | shares compounds with LEDGF integ inh | TR-FRET LEDGF/p75-dependent HIV-1 integration, biochemical | inhibition, % at 3.7 µM | hit rate 36% among 2,000 | AID 1053136; in the data active means inhibition above about 14%
Each line names hits and unclear results; the compound was inactive in the other large screens (follow-up assays come after a bar, where shown). Rows were chosen to be rich in hits. Some 4.1% of all compounds tested hit in one or more screens of this group.

O=C1C2C3C=CC(C4CC34)C2C(=O)N1Cc1ccccc1 (centres undefined)	none
Cn1cc(C(=O)N/N=C/C2=C(N3CCOCC3)C(=C/c3ccc([N+](=O)[O-])cc3)/CC2)ccc1=O	LEDGF integ inh 87.7 | IN multimer up inactive | TR-FRET interf inactive | IN-LEDGF confirm inactive
COc1ccccc1NC(=O)c1cc2ccccc2o/c1=N\O	none
Oc1cc(CNC2CCCCC2)c(O)cc1CNC1CCCCC1	LEDGF integ inh 14 | IN multimer up inactive | TR-FRET interf inactive | IN-LEDGF confirm 24
Cc1cc(N)n(-c2ccc(C)c(C)c2)n1	none
COc1cc(/C=C2\SC(=S)N(NC(=O)c3ccc(O)c(OC)c3)C2=O)ccc1O	none
CC(C)NC(=O)N(C)C[C@@H]1Oc2ccc(NC(=O)Nc3ccc(C(F)(F)F)cc3)cc2CC(=O)N([C@H](C)CO)C[C@@H]1C	LEDGF integ inh 14 | IN multimer up inactive | TR-FRET interf inactive | IN-LEDGF confirm inactive
O=C(Nc1cccc(C(=O)O)c1)/C(=C\c1ccc2c(c1)OCO2)NC(=O)c1ccccc1	none
Cc1cccc2nc(-c3ccccc3)c(-c3ccc(CN4CCC5(CC4)CNc4ccccc45)cc3)nc12	none (no result: ABHD5-PLIN5 inh)
CC(CC(=O)O)Nc1ccccc1O (centres undefined)	PRMT1 inh 23, LEDGF integ inh 35 | IN multimer up inactive | TR-FRET interf inactive | IN-LEDGF confirm inactive
COc1cc(/C=C2\SC(=S)N(NS(=O)(=O)c3ccccc3)C2=O)ccc1O	none
C[C@@H]1CN([C@@H](C)CO)C(=O)Cc2cc(NC(=O)Nc3ccc(C(F)(F)F)cc3)ccc2O[C@@H]1CN(C)S(=O)(=O)c1ccc(Cl)cc1	none
COc1cc(CCC(=O)NCc2ccc3c(c2)OCO3)cc(OC)c1OC	LEDGF integ inh 29 | IN multimer up inactive | TR-FRET interf inactive | IN-LEDGF confirm inactive
CCCCCCSc1ccc([C@H]2N[C@@](C)(C(=O)OC)[C@H]3C(=O)N(CC)C(=O)[C@@H]23)cc1	LEDGF integ inh 15 | IN multimer up inactive | TR-FRET interf inactive | IN-LEDGF confirm inactive
COc1ccccc1OCCSc1nnnn1-c1ccc(C)cc1	LEDGF integ inh 37 | IN multimer up inactive | TR-FRET interf inactive | IN-LEDGF confirm inactive
O=C(COC(=O)c1n[nH]c(=O)c2ccccc12)Nc1ccccc1F	LEDGF integ inh 14 | IN multimer up inactive | TR-FRET interf inactive | IN-LEDGF confirm inactive
CC1(C)N([O-])C(c2cccs2)=C[N+]1=O	LEDGF integ inh 24 | IN multimer up inactive | TR-FRET interf inactive | IN-LEDGF confirm 29
O=C(NCc1cccs1)c1ccc2sc([C@@H]3O[C@H](CO)[C@H](O)[C@H](O)[C@H]3O)nc2c1	LEDGF integ inh 33 | IN multimer up inactive | TR-FRET interf inactive | IN-LEDGF confirm inactive
COC(=O)c1ccc2nc(-c3ccc(C)cc3)c(Cc3ccccc3)n2c1	LEDGF integ inh 14 (no result: ABHD5-PLIN5 inh) | IN multimer up inactive | TR-FRET interf inactive | IN-LEDGF confirm inactive
Nc1c(N(C(=O)Nc2ccc(Cl)c(Cl)c2)C2CCCC2)c(=O)[nH]c(=O)n1Cc1ccccc1	LEDGF integ inh 14 | IN multimer up inactive | TR-FRET interf inactive | IN-LEDGF confirm inactive
CCCCC(=Nc1ccc(N)cc1)C1=C(O)C(C(=O)OC)C(C)(C)CC1=O (centres undefined)	LEDGF integ inh 46 | IN multimer up 19 | TR-FRET interf inactive | IN-LEDGF confirm inactive
COc1ccc(OC)c(S(=O)(=O)Oc2ccc(N)c3ccccc23)c1	LEDGF integ inh 14 | IN multimer up inactive | TR-FRET interf inactive | IN-LEDGF confirm inactive
COc1ccc(CN[C@@H]2CC[C@@]34CCCN3C(=O)CCC[C@H]4C2)cc1OC	none (no result: ABHD5-PLIN5 inh, rCAG RNA binder)
O=C(NNC(=O)c1ccc2ccccc2c1)c1cccc(Br)c1	none
CC(C)[C@@H]1OC(=O)[C@@H]2CCCN2C(=O)[C@H](C)OC(=O)[C@H](C)[C@@H](C(C)C)NC(=O)[C@@H]2CCCN2C(=O)[C@H]([C@H](C)Cc2ccccc2)NC(=O)[C@@H]2CCCN2C(=O)[C@@H](C(C)C)N(C)C1=O	none (no result: ABHD5-PLIN5 inh, rCAG RNA binder)
CCOC(=O)C1=CCN(S(=O)(=O)c2ccc(Br)cc2)C1c1cccc(Cl)c1 (centres undefined)	none (no result: ABHD5-PLIN5 inh)
CC(=O)NC(c1ccco1)c1cc(Cl)c2ccc(Cl)nc2c1O (centres undefined)	LEDGF integ inh 44 | IN multimer up inactive | TR-FRET interf inactive | IN-LEDGF confirm inactive
Cc1ccc2nc(N(CCCN(C)C)C(=O)c3ccc(S(=O)(=O)N4CCc5ccccc5C4)cc3)sc2c1	none
NC(=S)NN=Cc1nccc2c(N)cccc12	LEDGF integ inh 20.0 | IN multimer up 14.9 | TR-FRET interf inactive | IN-LEDGF confirm 17.1
Brc1ccc(-c2csc(N3CCNCC3)n2)cc1	none (no result: ABHD5-PLIN5 inh, rCAG RNA binder)
COC(=O)c1c(NC(=O)COC(=O)[C@@H](NS(=O)(=O)c2cccc(Cl)c2)C(C)C)sc2c1CCC2	none
COc1cc(-n2c(C)nc3cc(C(=O)N4CCCCC4)ccc32)cc(OC)c1OC	none (no result: ABHD5-PLIN5 inh)
C[C@H]1CCC/C=C/C(=O)c2c(cc(O)c(Cl)c2O)CC(=O)O1	none (no result: ABHD5-PLIN5 inh)
CCOc1cc(C(=O)Nc2cccc3ncccc23)cc(OCC)c1OCC	LEDGF integ inh 16 | IN multimer up inactive | TR-FRET interf inactive | IN-LEDGF confirm inactive
CCOC(=O)[C@@]12CCC3=C1N(CCC3)C(=O)[C@H](CC(=O)N1CCCC1)C2	none (no result: ABHD5-PLIN5 inh)
COc1ccc(N2C(=O)c3cccc4cccc(c34)C2=O)cc1	none
Cn1ncc([N+](=O)[O-])c1C(=O)Nc1ccc(-c2nc3ccccc3o2)cc1	LEDGF integ inh 35 | IN multimer up inactive | TR-FRET interf inactive | IN-LEDGF confirm inactive
CNC(=S)N/N=C/c1c(C(=O)OC)cnn1-c1ccc(Cl)cc1	none (no result: ABHD5-PLIN5 inh, rCAG RNA binder)
O=C(/C=C(\Nc1ccc(Cl)c(Cl)c1)c1ccccc1)c1ccccc1	none (no result: ABHD5-PLIN5 inh)
